According to the supplement of paper PMC11417369:
± gives the standard deviation of the averaged measurements. Whole data set: some 25,000 sequences, median “ln(normalized median fluorescence intensity)” near 8.9, cut for the highest 2% near 10. This is one part of a sample in which the highest values are shown more often than they occur.

test system: PfAP2-LT AP2 domain (GST-tagged); assay: gcPBM binding intensity (ln(normalized median fluorescence intensity)); higher = stronger DNA binding
Procedure, shortened: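 After 1 h on an Agilent 4 × 180k array of primer-extended double-stranded 36-bp intergenic genomic probes and negative controls, bound GST-tagged P. falciparum DNA-binding domains were detected with Alexa488 anti-GST antibody and scanned at 488 nm. The domains had been expressed in E. coli, and binding took place in 1× PBS with 1% milk, 0.2 mg/ml BSA, 0.5% salmon testes DNA and 0.03% Triton X-100. Binding intensity is the highest Masliner-normalised natural-log median intensity across replicate spots of either probe orientation.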

| Sequence | gcPBM binding intensity (ln) |
| --- | --- |
| AAAAAGAAATATTTATGTACATAATAATAATATTTT [XGTACX_site4693] | 8.63 ± 0.44 |
| CCCGAACAAACAAATAAACACACAAAAAAAAATATA [CACACA_site8540] | 9.15 ± 0.47 |
| ATGTATAATATTTTCACACACAAGAAAAAAGAAAAG [CACACA_site3591] | 9.27 ± 0.36 |
| ATATTATATTATATAACACACATTTTTCATAACACT [CACACA_site407] | 8.95 ± 0.34 |
| TAAAACAAAATGGTAACACACACATATATATATATA [CACACA_site8590] | 9.87 ± 0.15 |
| ATATATATATATTCCACACACACACCCAAAAAAAAA [CACACA_site3649] | 9.745 ± 0.05 |
| TACTTATTGTGATACTTATATTATTTTATGATTAAA [XGTACX_negctrl_site353] | 8.5 ± 0.42 |
| TTTTTATCTTTGCTGTGTACATAAATAAAAATAACT [XGTACX_site7625] | 8.47 ± 0.42 |
| AAAAAAAAATTAAAAACACACATATATATATATATA [CACACA_site1580] | 9.73 ± 0.014 |
| ATTTTTTTTATTCAATGTACTTTTTTTTATATATAT [XGTACX_site4978] | 8.8 ± 0.45 |
| ATATATATATATATATGTACTCATATTTTATTATTT [XGTACX_site898] | 9.665 ± 0.078 |
| ATGCAAACTAAAAGACGTACAGAAAAGTATCATACT [XGTACX_site8766] | 9.02 ± 0.42 |
| AAGGAATAATATAAAACACACACATAAATATAAATA [CACACA_site9115] | 9.6 ± 0.42 |
| TTGGTCTTTTAAAAAAGTACAAAAAAAAAAAAAAAA [XGTACX_site1665] | 8.08 ± 0.55 |
| AATATAAATAAAAACACACACACACGGATATTTATA [CACACA_site7134] | 10 ± 0.25 |
| AACATACATAGACACACACACACACGCACACGCACA [CACACA_site6373] | 10.35 ± 0.071 |
| GGCATACACAGACACACACACACACCCACATATATA [CACACA_site591] | 10.2 ± 0.28 |
| GTAATTATTAATAAAACATGCGTATAAAATTTTCTC [TGCATGCA_site50] | 8.62 ± 0.46 |
| AATTATTTATTGAGAGTGCAACAAATTATTTCAAAT [GTGCAC_site9461] | 8.44 ± 0.49 |
| AAAAAAAACAGACACACACACACATATACATACATA [CACACA_site2665] | 10.3 ± 0.17 |
| CACACGCACAGACACACACACACACGGATATAAATA [CACACA_site6301] | 10.2 ± 0.38 |
| AGTAAATTATATATCTGTACATATATATATGTGTAT [XGTACX_site5519] | 9.04 ± 0.28 |
| TAACAAATATTATTTTGTACATAATATATATATATA [XGTACX_site6898] | 8.6 ± 0.32 |

| Sequence | gcPBM binding intensity (ln) |
| --- | --- |
| AACTTACTTGGACATACACACATATATATATATATA [CACACA_site2978] | 9.78 ± 0.3 |
| CGCGCACCCAGACACACACACACACCGATATATATA [CACACA_site8687] | 10.1 ± 0.48 |
| AATAAATATATAAATACACACAAACATACAGATATA [CACACA_site6088] | 9.37 ± 0.35 |
| ATATAATAAAATGACACACGCATATATATATATATA [CACACA_site2789] | 9.955 ± 0.021 |
| AAAAAGAAAAAAAACACACACAAATATAAATAAATA [CACACA_site1183] | 9.24 ± 0.49 |
| GGAATATTTATACATACACACATATATTTATTTATA [CACACA_site6883] | 8.91 ± 0.38 |
| TAATATGCATAAAATTGTACAAACTTACATATAATA [XGTACX_site2752] | 8.92 ± 0.45 |
| ATCAAAAACATACCTACACACACAATATGTATATAT [CACACA_site9171] | 9.51 ± 0.28 |
| AAGAGTTTGAAGTTTGCACACTACGTTAAAAATAAA [CACACA_site3939] | 8.72 ± 0.59 |
| ATATATATACCAAGTAGTACATTCTACAACTAATGT [XGTACX_site8653] | 8.79 ± 0.4 |
| GACACCCATAAATATACACACGCACAACACAAAATA [CACACA_site8944] | 9.46 ± 0.38 |
| GAAACGATTTAATACACACACGTATTATAGATATAT [CACACA_site6666] | 9.25 ± 0.34 |
| CACATATATACACATACACACACACCCATACACCCA [CACACA_site8505] | 10.1 ± 0.25 |
| AAAAATTATGGACACACACACATATATATATATATT [CACACA_site4717] | 9.8 ± 0.11 |
| CATACACCCAGACACACACACATATATATATATATA [CACACA_site634] | 10.3 ± 0.17 |
| CAAACCCACCAACACACACACACAAAAATGATTAAA [CACACA_site2432] | 9.88 ± 0.3 |
| AAAAAAAAAAAAAAAACACACATACACCCCCACCCA [CACACA_site9117] | 9.89 ± 0.18 |
| CATAGATACATACACGCACACACATATATATATATA [CACACA_site13] | 10.2 ± 0.17 |
| TGAAAAAAGAAAAATACACACATATAATATAATATA [CACACA_site2255] | 9.02 ± 0.49 |
| GTTTAGATAAAAGGGCGTACATCTATTTTTGACTAA [XGTACX_site7170] | 8.62 ± 0.36 |
| AAAATAAATAAATAAATAAATATATATATATATATA [XGTACX_negctrl_site345] | 9.16 ± 0.3 |
| AAATAAAATAAAACAACACACACGAATGTATAAATA [CACACA_site885] | 9.45 ± 0.33 |
| CTTTTTTGTTAAAGTGTGCGCAATAGTTATAGACTT [GTGCAC_site9670] | 8.87 ± 0.38 |

| Sequence | gcPBM binding intensity (ln) |
| --- | --- |
| AATTTTTTATATGTCACACATTTATTATTATTATTA [CACACA_site4198] | 8.83 ± 0.48 |
| CATACATACAGACACACACACATATAAATACATACA [CACACA_site6533] | 9.88 ± 0.35 |
| GTAAGAAACAGACACACACACATATATATATATATA [CACACA_site794] | 10.21 ± 0.064 |
| ATAATTTTATATAAATGTACATACATTTTTATTATA [XGTACX_site7368] | 8.61 ± 0.4 |
| AAATGCGCCATGTGTACACATATATATATATATATA [CACACA_site4649] | 10.1 ± 0.18 |
| ATTTTTTTTTTTACAGTGGAACCATATTTGCTCATT [CACACA_negctrl_site940] | 8.82 ± 0.51 |
| AATGAAAAGGAACATACACACCCCATATAAATATAT [CACACA_site7588] | 9.62 ± 0.13 |
| TATATACACAGACACACACACACATACACGCACATA [CACACA_site6909] | 10.1 ± 0.22 |
| AAAAAAAAAAGACACACACACATAGACCTCCAATAG [CACACA_site7646] | 9.79 ± 0.25 |
| TAAAATTATTAATGAGTGCATTATAAAATCTATATA [GTGCAC_site9493] | 8.38 ± 0.46 |
| CGGACATACTAACGGACACACGTAAGAAAAAAAAAG [CACACA_site4504] | 9.05 ± 0.64 |
| ATATTAGTCGAATGATGTACACACATACAAAACATT [XGTACX_site8613] | 9.28 ± 0.45 |
| CAATACTATTATTATAGTACGTATAAAATTATATAT [XGTACX_site4950] | 8.71 ± 0.49 |
| AAAATAAGCGTGAAACGTACATATTACATTATTATA [XGTACX_site8914] | 8.78 ± 0.56 |
| ATAATACATACATACATACACACATATATATATATT [CACACA_site3576] | 9.29 ± 0.38 |
| TATTAAACTGGACACACACACACACCCATATATAAA [CACACA_site4579] | 10.15 ± 0.021 |
| CTTCATAAAAATTGCACACATATAATAATGTACATA [CACACA_site2212] | 8.96 ± 0.36 |
| CATATACTCGGACACACACACACACCGACAAAAAAA [CACACA_site4433] | 10.1 ± 0.41 |
| AAGTAATACAACACGCACATATATATATATATATAT [GTGCAC_negctrl_site89] | 10.3 ± 0.25 |
| CATATAAATAAACACACACACACATATATATATATA [CACACA_site5309] | 10.06 ± 0.064 |
| CACCCCCACAGACACACACACACACCCACATATATA [CACACA_site365] | 10.54 ± 0.035 |
| TATATACACGCACATACACACAAATAAAAAAACACC [CACACA_site7578] | 9.67 ± 0.31 |
| TGGTAATACCCATACACACACACATACACATATATA [CACACA_site8877] | 9.76 ± 0.32 |

| Sequence | gcPBM binding intensity (ln) |
| --- | --- |
| TTTTTTATGATTAACACACACACAAAAAAAAAAAAA [CACACA_site4130] | 9.03 ± 0.32 |
| CATATAAAAAGACACACACACACATATATATATATA [CACACA_site940] | 9.92 ± 0.31 |
| AATTAATAACAAAATAAACACACATATATAAATACA [CACACA_site8456] | 9.03 ± 0.38 |
| AACATACACATATACACACACACATATATACCTATA [CACACA_site6643] | 10 ± 0.31 |
| TATATACAGAAACACACACACACATATATATATATA [CACACA_site2247] | 10.15 ± 0.057 |
| TATATATAATATGAATGTACACAAAAAGGTAATACA [XGTACX_site6202] | 9.11 ± 0.62 |
| ACTTTTTTTTTGTGTGTGCACTCGATTATATACATA [GTGCAC_site9846] | 9.57 ± 0.46 |
| ATGCAACTATATATATATATTATATGTATGAATAAT [XGTACX_negctrl_site434] | 8.97 ± 0.28 |
| AAGTAATCATCATAAAGTACTAAATTATATTGTCAA [XGTACX_site5841] | 8.67 ± 0.37 |
| TTGTTTCCGATGAAAGAAAGGAAATTATAATATATC [GTGCAC_negctrl_site516] | 8.43 ± 0.44 |
| AAAAAAAAAATATATATATATATATATATATATATA [GTGCAC_negctrl_site467] | 10.1 ± 0.2 |
| TATACATACTCACCCACACACAAAAAAAAAAAAAAA [CACACA_site862] | 9.28 ± 0.47 |
| ATAATACACAAGCACACACACACACGGATATTTATA [CACACA_site6714] | 10.4 ± 0.23 |
| TATATATATATATAAACACACATAAATATAAATATA [CACACA_site1121] | 9.01 ± 0.32 |
| TATGTTTTTACGTGTGTGCACTTTGTAGAGATAAGT | 9.06 ± 0.38 |
| ATAATTTGTGGACACACACACACACCGACATATATA [CACACA_site8718] | 9.97 ± 0.33 |
| CACCCATACACATACAAACACACATTCTATATATAT [CACACA_site1600] | 9.28 ± 0.46 |
| TTTTATAGAGTGTATACATGCAATACCACATAAAAT [TGCATGCA_site476] | 8.79 ± 0.43 |
| AATTTATAAATAATTAATTTGATAAATTATAAAGGG [GTGCAC_negctrl_site544] | 8.45 ± 0.45 |
| ATATTTTGTATAATCACACACACTATTCTTAAATAG [CACACA_site7270] | 9.23 ± 0.37 |
